Bioassay records (PubChem BioAssay)
An excerpt weighted towards active compounds, which were near 9.3% of everything screened.
ELG1 genotox: qHTS screen for small molecules that induce genotoxicity in human embryonic kidney (HEK293T) cells expressing luciferase-tagged ELG1; HEK293T ELG1-luciferase reporter, luminescence, 16 h; Potency, µM (titrated, usually from 46 µM), most hits filed as activators; 1.3% of 330,000 active; AID 504466, 2011; also: nearly all actives have a fitted effect of over 60% in size
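Reporter readout depends on ELG1 protein level, which increases with genetic stress. After 16 hr compound exposure at 37 °C, luciferase activity was quantified using ONE-Glo.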
NPC1 prom act: qHTS Assay for NPC1 Promoter Activators; Huh7 NPC1 promoter luciferase reporter, 24 h; Potency, µM (top dose mostly 9.22 µM), actives largely listed as activators; 2.4% of 320,000 active; AID 485313, 2010; also: nearly all actives have a fitted effect of over 60% in size
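Cells: Huh7 expressing luciferase under the NPC1 promoter, 1500/well. Seeded 2 h, compound added, incubated 24 h at 37 °C. Luciferase reagent, 10 min ambient, then luminescence.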
ELG1 DNA repair: qHTS screen for small molecules that inhibit ELG1-dependent DNA repair in human embryonic kidney (HEK293T) cells expressing luciferase-tagged ELG1; HEK293T ELG1-luciferase reporter, luminescence, 16 h; DNA damage induced by 5-fluorouridine; Potency, µM (doses to about 46.1 µM), usual class: inhibitors; 2.3% of 330,000 active; AID 504467, 2011; also: nearly all actives have a fitted effect of over 55% in size
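Quantitative HTS, concentration-response format. 2,000 cells/well co-treated with 5-fluorouridine and compound, 16 hr in 5% CO2 at 37 °C; ONE-Glo luminescence read after 30 min.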
Rab9 prom act: qHTS Assay for Rab9 Promoter Activators; Huh7 Rab9 promoter-luciferase reporter, luminescence, 24 h; Potency, µM (doses to about 9.22 µM), most hits filed as activators; 2.8% of 320,000 active; AID 485297, 2010; also: nearly all actives have a fitted effect of over 60% in size
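Cells were plated at 1500 per well in reduced-serum medium with 10% FBS and left 2 h. Compound in DMSO was then added for 24 h at 37 °C. Reporter signal was read by luminescence after 10 min with luciferase detection reagent.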
SMN2 splice up: qHTS Assay for Enhancers of SMN2 Splice Variant Expression | HEK293 SMN2-luciferase splicing reporter, luminescence, 30-36 h | Potency, µM (highest dose often 46.1 µM), most hits filed as activators | 2.8% of 210,000 active; also: nearly all actives have a fitted effect of over 55% in size
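qHTS luciferase splicing reporter: luminescence rises when SMN2 exon 7 is included in transfected HEK293 cells. Compound exposure lasted 30-36 h at 37C, with 4.5 mM final sodium butyrate as control, followed by a ONE-Glo read.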
FLuc counter: qHTS profiling assay for firefly luciferase inhibitor/activator using purifed enzyme and Km concentrations of substrates (counterscreen for miR-21 project) | Luciferin 4-monooxygenase (Photinus pyralis), P08659 | purified FLuc, Km substrates, luminescence inhibition | Potency, µM (titrated, usually from 57.5 µM), usual class: inhibitors | 6.9% of 360,000 active | AID 588342, 2011; also: nearly all actives have a fitted effect of over 55% in size
Target sequence (P08659 whole entry, looked up): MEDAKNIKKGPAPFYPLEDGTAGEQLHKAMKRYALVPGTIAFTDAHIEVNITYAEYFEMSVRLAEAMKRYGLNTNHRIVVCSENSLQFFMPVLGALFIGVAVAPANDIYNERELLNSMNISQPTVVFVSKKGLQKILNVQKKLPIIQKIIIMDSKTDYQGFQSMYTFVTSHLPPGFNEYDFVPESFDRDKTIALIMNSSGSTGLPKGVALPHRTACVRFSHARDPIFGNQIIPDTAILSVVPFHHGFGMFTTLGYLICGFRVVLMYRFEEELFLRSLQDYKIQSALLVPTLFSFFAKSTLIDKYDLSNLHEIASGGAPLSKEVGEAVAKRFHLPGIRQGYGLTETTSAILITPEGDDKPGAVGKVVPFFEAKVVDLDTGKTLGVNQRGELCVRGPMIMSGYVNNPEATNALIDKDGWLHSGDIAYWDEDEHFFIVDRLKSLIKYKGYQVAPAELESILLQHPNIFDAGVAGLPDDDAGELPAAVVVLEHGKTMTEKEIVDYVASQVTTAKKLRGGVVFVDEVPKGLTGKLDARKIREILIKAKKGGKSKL
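Biochemical qHTS of compounds, final roughly 60 µM downward over six points, against 10 nM purified firefly luciferase using Km concentrations of substrates (10 uM D-luciferin, 10 uM ATP) in Tris acetate pH 7.5 buffer; luminescence output.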
Hits are given with their value; n = inactive; u = inconclusive; x = no result given; [ ] = remark or other dose. Calls follow the shape of the dose curve; as a rule, active = well fitted curve in the direction sought with a large enough effect; inconclusive = small, poorly fitted or top-dose-only effect, or another doubt; inactive = no such curve, though single readings can be large; an effect the other way counts as inactive or inconclusive.

SMILES | ELG1 genotox | NPC1 prom act | ELG1 DNA repair | Rab9 prom act | SMN2 splice up | FLuc counter
Cc1ccnc(Nc2nc(-c3ccc(F)cc3)cs2)c1 | u | 1.8µM | u | 2.5µM | x | 0.85µM
CC(C)(C)c1ccc(-c2ncccc2O)cc1 | n | n | u | n | x | 13.5µM
O=C(Nc1cccc(-c2csc(Nc3cccc(C(F)(F)F)c3)n2)c1)c1ccccc1 | n | n | 20.6µM | n | x | u
Cc1ccc(C(=O)Nc2ccc(-c3nc4ccccc4o3)cc2)cc1Cl | x | x | x | x | n | n
O=C(NCc1cccs1)c1cc2c(s1)CCCC2 | 20.6µM | u | u | u | 11.2µM | 12µM
COc1cccc2cc(C(=O)Nc3ccccc3C)/c(=N/O)oc12 | u | u | u | n[1.84 µM] | x | 6.75µM
COc1ccc(-c2cc(C(F)F)n3ncc(C(=O)N4CCN(C)CC4)c3n2)cc1 | n | n | 7.3µM | n | n | n
Cn1c2ccc(F)cc2c2nc3ccccc3nc21 | u | n | n | n | x | u
COc1ccccc1NC(=S)N(Cc1ccco1)Cc1cc2cc(C)cc(C)c2[nH]c1=O | n | n | 11.6µM | n | n | n
COc1ccc(-c2nnc(SCC(=O)/C(C#N)=C(\C)N)o2)cc1 | 1µM | 0.71µM | u | n | 4.5µM | 0.95µM
CCCSc1nnc(-c2c[nH]c3ccccc23)n1C | u | n | u | n | n | 15.1µM
Cc1cc(C(=O)Nc2ccc(C)c(S(=O)(=O)N3CCOCC3)c2)c(C)o1 | n | n | n | n | n | n
Clc1cccc(C[n+]2cc(-c3ccccc3)n3c2CCC3)c1 | n | n | n | n | n | n
CCOc1cc(/C=C/c2nc3ccccc3s2)ccc1OCC(=O)N1CCOCC1 | n | n | 23µM | n | n | u
COc1ccccc1CC(=O)Nc1cccc(C(=O)Nc2nccs2)c1 | n | n | 16µM | n | x | u
CC(NC(=O)c1cc(COc2ccccc2)on1)c1nccs1 (configuration not stated) | 8.2µM | 1.41µM | u | 1.41µM | x | 4.78µM
COc1cc(-c2nnc(CSc3nc4ccccc4s3)o2)cc(OC)c1OC | n | n | 11.6µM | n | n | n
O=C(OCc1cnc(Cl)s1)c1cccc(Cl)c1 | n | n | n | n | x | n
CCOC(=O)C(=O)N1CCC(C(=O)OCC)CC1 | n | n | n | n | x | n
Cc1cc(N2CCOCC2)n2ncc(-c3ccccc3)c2n1 | 0.18µM | 0.56µM | u | 0.71µM | 2.2µM | 0.34µM
COc1ccc(-c2cc(C(=O)N3CCCC(C(F)(F)F)C3)c3ccccc3n2)cc1 (configuration not stated) | n | n | u | n | x | 6µM
CC(=O)Nc1nc2c(C)cc(NC(=O)C3CCCCC3)cc2s1 | u | 2.24µM | u | 1.78µM | x | x
COC(=O)c1[nH]c2ccc(Br)cc2c1NC(=O)CN1CCCc2ccccc21 | n | n | 8.2µM | n | n | n
COc1ccc(C)cc1NC(=O)C1CCN(S(=O)(=O)Cc2ccccc2)CC1 | x | x | x | x | x | n
O=C(Nc1ccc(Nc2ccccc2)cc1)c1ccccc1F | u | u | u | u | x | 12µM
SMILES | ELG1 genotox | NPC1 prom act | ELG1 DNA repair | Rab9 prom act | SMN2 splice up | FLuc counter
O=C(OCN1C(=O)c2ccccc2C1=O)c1cccc(S(=O)(=O)N2CCOCC2)c1 | n | n | n | n | x | n
COc1ccc(OC)c(CNC(=O)C2CCN(S(=O)(=O)c3ccc4[nH]c(=O)oc4c3)CC2)c1 | x | x | x | x | x | n
COc1ccc(C(=O)OCC(=O)c2c[nH]c3ccccc23)c(OC)c1 | n | x | u | x | x | x
Cc1ccc2nc(NC(=O)CSc3nncc(=O)n3N)sc2c1 | n | n | u | n | n | u
CCCCN1CC(c2nc3ccccc3n2CCCCOc2cc(C)ccc2C)CC1=O (configuration not stated) | x | x | x | x | x | n
Cn1c(-c2ccc(F)cc2)cnc1SCC(=O)N1CCCCC1 | 2.6µM | 0.56µM | u | 0.5µM | 8.9µM | 2.7µM
O=C(NCCN1CCOCC1)C1CC(=O)N(c2ccc(Cl)cc2)C1 (configuration not stated) | n | n | n | n | x | n
Cc1ccc(S(=O)(=O)N2CCCCC2)cc1C(=O)N1CCCCCC1 | n | n | n | n | x | n
NC(=NC(=O)c1ccc(OC(F)(F)F)cc1)c1ccc(C(F)(F)F)cn1 | n | n | n | n | x | n
CC(=O)Nc1ccc(NC(=O)c2ccc(NS(=O)(=O)c3cccc4cccnc34)cc2)cc1 | n | n | n | n | x | n
C(=N\Nc1nc2ccccc2[nH]1)/c1ccc2ncccc2c1 | n | 1.41µM | u | 0.794µM | x | 2.13µM
COc1ccc(-n2c(=O)c3ccc(C(=O)NCc4ccc(C)cc4)cc3n(CC(=O)Nc3ccc(F)cc3)c2=O)cc1 | x | x | x | x | n | n
COc1cc2c(cc1OC)C(C)N(C(=O)/C=C/c1cc(OC)c(OC)c(OC)c1)CC2 (configuration not stated) | n | n | 18µM | n | x | n
CCOC(=O)c1csc(NC(=O)C2CCCCC2)n1 | u | n | u | n | u | u
CC(/C=N/NC(=O)c1cc(-c2ccc(C)s2)[nH]n1)=C\c1ccccc1 | n | n | u | n | n | u
Cc1cccnc1NC(=O)c1ccc(S(=O)(=O)N2CCCCCC2)cc1 | n | n | n | n | x | n
Cc1ccc(NC(=O)CN(C)S(=O)(=O)c2cnc[nH]2)cc1 | x | x | x | x | n | n
Cc1ccc(C(=O)OCC(=O)NC(C)c2ccccc2)cc1C (configuration not stated) | n | x | n | x | x | x
Cc1ccc(Nc2nc3ccccc3s2)cc1 | 7.3µM | 1µM | u | 0.71µM | 2.8µM | 0.85µM
Cc1occc1C(=O)N/N=C/c1ccc(N(C)C)cc1 | u | 0.32µM | u | 0.11µM | x | 1.2µM
CCCNC(=O)C(Cc1ccc(I)cc1)NC(=O)c1ccc2ccccc2n1 (configuration not stated) | n | n | u | n | x | n
CN(CCC#N)C(=O)CC1(Cc2ccccc2)CCOC(C)(C)C1 (configuration not stated) | n | n | u | n | x | n
Cc1nc(/N=C\c2ccc(N(C)C)cc2)sc1C | n | n | n | n | x | 0.3µM
CCCCn1c(=S)[nH]c2ccc(N3CCOCC3)cc2c1=O | n | n | n | n | n | n
Oc1ccccc1-c1nc2c3ccccc3c3ccccc3c2[nH]1 | n | u | n | u | x | u
O=C(/C=C/c1ccc(Cl)cc1)Nc1ccc(CN2CCOCC2)cc1 | n | n | u | n | n | u
